Experimental findings from PubChem BioAssay (NCATS) are described below.

Unmarked numbers belong to inactive results. Records with an inconclusive call do not appear. Activity calls are given as the source filed them. Calls come from the whole dose curve; as a rule, active = well fitted curve in the direction sought with a large enough effect; inconclusive = small, poorly fitted or top-dose-only effect, or another doubt; inactive = no such curve, though single readings can be large; an effect the other way counts as inactive or inconclusive.

Assay [1] in a line: HPAF-II 24hr Apoptosis Induction qHTS against the NCATS CANVASS Library (AID 1347356). Note: 0% is about no effect. A digest of the protocol: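 Caspase-Glo 3/7 luminescence, read after 15 min room-temperature development, measures apoptosis in HPAF-II cells treated 24 h at 37 degrees C with an 11-point concentration series; 500 cells/well; doxorubicin control.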
On the technique in general: Quantitative high-throughput screening tests each substance at several concentrations.

A short description of assay [2]: HEK293 18hr Apoptosis Induction qHTS against the NCATS CANVASS Library (AID 1347357). Note: 0% is about no effect. A digest of the protocol: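 HEK293 cells (500/well, DMEM + 10% FBS) treated with an 11-point series for 18 h at 37 degrees C. Caspase-3/7 activity read by Caspase-Glo luminescence after 15 min at room temperature.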
Assay [3] is described as follows: HEK293 24hr Apoptosis Induction qHTS against the NCATS CANVASS Library (AID 1347359). Note: 0% is about no effect. The procedure, abridged: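 HEK293 cells (500/well, DMEM + 10% FBS) were exposed to compounds in an 11-point series for 24 hours at 37 degrees C, then caspase-3/7 activity was read by Caspase-Glo DEVD luciferase luminescence after 15 min.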
Assay [4] relates to NAD(P)H diaphorase (Clostridium kluyveri). As to the kind of experiment: Diaphorse counterscreen qHTS: Assay Interference Panel against the NCATS CANVASS Library (AID 1347362). Note: 0% is about no effect. The procedure, abridged: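 Clostridium kluyveri diaphorase in PBS with 0.01% Tween-20 was preincubated 15 min at room temperature in the dark with compounds (11-point series). Resorufin fluorescence (ex 525/20, em 598/25) was read 5 min after adding resazurin/NADH.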
A general note: Counterscreens check selectivity or assay interference.

In assay [5] the target is Luciferin 4-monooxygenase (Photinus pyralis) (UniProt P08659). As to the kind of experiment: Firefly luciferase counterscreen qHTS: Assay Interference Panel against the NCATS CANVASS Library (AID 1347363). Note: series mostly up to about 57 µM; 0% is about no effect. A digest of the protocol: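 Purified P. pyralis luciferase was added to compounds (11-point series) preincubated 15 min at room temperature with substrate containing 0.013 mM D-luciferin and 0.013 mM ATP; luminescence was read after 5 min.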

The nature of assay [6]: KB-3-1 Cancer Cell Toxicity qHTS against the NCATS CANVASS Library (AID 1347366). For activity change, negative = cytotoxicity: series mostly up to about 46 µM; % is set by controls: 0 for no effect and ±100 for the full control effect. Note: nearly all actives have a fitted effect of over 75% in size. Note: potency is the fitted concentration of half-maximal effect. A digest of the protocol: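 KB-3-1 cells (500/well) in DMEM with 10% FBS were exposed to compounds for 72 h at 37C. Viability was read by CellTiter-Glo luminescence.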
A short description of assay [7]: qHTS for ATAD5 Agonist screened against the NCATS CANVASS Library (AID 1347367).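 Note: luciferase reporter driven by ATAD5 which rises upon DNA damage; 0% is about no effect.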 A digest of the protocol:
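Luciferase reporter under ATAD5 control, stably integrated in HEK293T cells (2000/well). Compounds (11 points) incubated 16 h at 37C; viability read first by CellTiter-Fluor, then luminescence reporting ATAD5 activation. MMS positive control.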

Assay [8] in a line: G06 Cancer Cell Toxicity qHTS against the NCATS CANVASS Library (AID 1347368). For activity change, negative = cytotoxic: series mostly up to about 46 µM; % is set by controls: 0 for no effect and ±100 for the full control effect. Note: nearly all actives have a fitted effect of over 60% in size. Note: potency is the fitted concentration of half-maximal effect. A digest of the protocol:
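Viability measured by CellTiterGlo ATP luminescence after 72 hr at 37C, 5% CO2. Canine G06 glioma cells plated at 500/well. Compounds tested as 11-point qHTS titrations.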

Assay [9] in a line: MCF7 Cancer Cell Toxicity qHTS against the NCATS CANVASS Library (AID 1347369). A digest of the protocol: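 MCF7 cells (500/well) were exposed 72 h at 37 °C to compounds in an 11-point series. Viability was read as ATP content by CellTiterGlo luminescence.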
The nature of assay [10]: qHTS for ATAD5 Antagonist screened against the NCATS CANVASS Library (AID 1347370).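 For activity change, negative = inhibition: HEK293T cells carrying an ATAD5 luciferase reporter co-treated with 10 µM 5-fluorouridine; series mostly up to about 46 µM; % is set by controls: 0 for no effect and ±100 for the full control effect.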 Note: nearly all actives have a fitted effect of over 65% in size. Note: potency is the fitted concentration of half-maximal effect. A digest of the protocol:
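Compounds (11-point) co-dosed with 10 µM 5-FUrd for 16 h at 37 °C onto HEK293T-ATAD5 luciferase reporter cells. Viability measured by CellTiter-Fluor fluorescence, then ATAD5 reporter signal by luminescence.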

The nature of assay [11]: J3T Cancer Cell Toxicity qHTS against the NCATS CANVASS Library (AID 1347371). Note: potency is the fitted concentration of half-maximal effect. A digest of the protocol:
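Cytotoxicity read as CellTiterGlo ATP luminescence after 72 h incubation (37C, 5% CO2) of J3T canine glioma cells (500/well) with an 11-point compound series.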

For assay [12], the target named is Nuclear receptor subfamily 1 group I member 3 (Homo sapiens) (UniProt Q14994). Put plainly: qHTS for Constitutive Androstane Receptor (CAR) Antagonist screened against the NCATS CANVASS Library (AID 1347372).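 For activity change, negative = inhibition: cells stimulated with 50 nM CITCO agonist so inhibition reflects antagonism; luciferase from CYP2B6 promoter reporter driven by hCAR in HepG2 cells; series mostly up to about 46 µM; % is set by controls: 0 for no effect and ±100 for the full control effect.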 Note: potency is the fitted concentration of half-maximal effect. A digest of the protocol:
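Cells were seeded and left 4hr to attach, then received compound at 11 concentrations and 50 nM CITCO. Following 24hr incubation, fluorescence viability and luciferase luminescence were read sequentially.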

The target is the same in assay [13]. As to the kind of experiment: qHTS for Constitutive Androstane Receptor (CAR) Agonist screened against the NCATS CANVASS Library (AID 1347373). For activation: 0% is about no effect.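 Note: every well also contained 1.5 µM PK11195 alongside the test compound.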 Note: potency is the fitted concentration of half-maximal effect. The procedure, abridged: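 Agonist mode with 1.5uM PK11195 present: compounds for 24hr on HepG2-hCAR-CYP2B6 cells. CellTiter-Fluor fluorescence (ex 405, em 540 nm) gives viability; ONE-Glo luminescence reports CAR activation.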

Assay [14] can be described thus: 10-beta competent E. coli microbial cell viability qHTS against the NCATS CANVASS Library (AID 1347376). Note: series mostly up to about 46 µM; 0% is about no effect. A digest of the protocol: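 Read-out: BacTiter-Glo ATP luminescence, taken 20 min after reagent addition. Beforehand, 10-beta competent E. coli at 0.2 OD had been incubated overnight at 37C with compounds at 11 concentrations.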
The nature of assay [15]: qHTS for H2AX Agonists against the NCATS CANVASS Library (AID 1347378). Note: 0% is about no effect. The procedure, abridged: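 CHO-K1 cells (1000/well, overnight at 37C) exposed to compounds at several concentrations for 3 hr at 37C, 0.76% DMSO final. Lysates read by TR-FRET (phospho-H2AX S139 Eu-cryptate antibody / H2AX-d2 antibody) after 24 hr at room temperature; 665/615 nm ratio.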
Assay [16] in a line: qHTS for Inflammasome Signaling Inhibitors: IL-1-beta AlphaLISA screen against the NCATS CANVASS Library (AID 1347379).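 For Potency: secreted IL-1B measured as AlphaLISA emission at 615 nm; potency is the fitted concentration of half-maximal effect.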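 Note: human THP-1 cells primed with LPS then triggered with ATP.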 A digest of the protocol:
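Secreted IL-1B from human THP-1 cells quantified by AlphaLISA 16 hr after compound addition (final up to 57.5 uM). A 1 hr compound pretreatment preceded inflammasome activation with 250 ng/mL LPS plus 1.25 mM ATP (final).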

Assay [17] is described as follows: Inflammasome Signaling qHTS Counterscreen: IL-1-beta AlphaLISA counterscreen against the NCATS CANVASS Library (AID 1347381).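 Note: cell-free check with purified IL-1β in medium and no THP-1 cells; series mostly up to about 57 µM; 0% is about no effect.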 The procedure, abridged: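 Purified IL-1-beta (4 pg/well) + compound, 11-pt conc. series; acceptor beads 6 ug/mL + biotin-Ab 0.6 nM final, 1 h RT; SA-donor 24 ug/ml final, 30 min dark RT; read ex 680/em 615.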
The nature of assay [18]: Viability qHTS for inhibitors of the SERCaMP assay screened against the NCATS CANVASS Library (AID 1347400). Note: nearly all actives have a fitted effect of over 70% in size. Note: potency is the fitted concentration of half-maximal effect. A digest of the protocol:
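CellTiter-Glo luminescence measured cytotoxicity after 48 h at 37C of compound treatment (11-point series). Cells were SH-SY5Y-GLuc SERCaMP MJH297 derivatives, seeded at 1000 per well 4 h beforehand.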

The nature of assay [19]: HPAF-II 18hr Apoptosis Induction qHTS against the NCATS CANVASS Library (AID 1347360). Note: 0% is about no effect. The procedure, abridged: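 HPAF-II cells at 500/well were exposed for 18 h at 37 C to an 11-point compound series. Caspase-3/7 activity was read by Caspase-Glo luminescence after 15 min at RT.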
Assay [20] can be described thus: Cytotoxicity qHTS for assessment of Hepg2 cells membrane integrity screened against the NCATS CANVASS Library (AID 1347387). The procedure, abridged:
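Membrane damage quantified as fluorescent LDH-release signal (ex 560, em 590 nm) in HepG2 cells treated 5 hr at 37C. qHTS format, 11 concentrations spanning 0.59 nM - 46 uM final, cells plated at 2000 per well the night before.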

Sequence of Nuclear receptor subfamily 1 group I member 3 (Homo sapiens) (Q14994 whole entry, looked up): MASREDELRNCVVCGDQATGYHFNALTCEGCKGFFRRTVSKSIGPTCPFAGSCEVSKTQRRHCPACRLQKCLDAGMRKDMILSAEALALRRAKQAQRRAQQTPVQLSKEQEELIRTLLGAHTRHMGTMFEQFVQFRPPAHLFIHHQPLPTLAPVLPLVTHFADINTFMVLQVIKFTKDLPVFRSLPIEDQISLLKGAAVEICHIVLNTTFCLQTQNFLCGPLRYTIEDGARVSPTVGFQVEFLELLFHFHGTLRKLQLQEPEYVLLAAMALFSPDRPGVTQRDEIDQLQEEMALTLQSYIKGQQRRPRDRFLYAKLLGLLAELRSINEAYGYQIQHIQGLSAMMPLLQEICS
Sequence of Luciferin 4-monooxygenase (Photinus pyralis) (P08659 whole entry, looked up): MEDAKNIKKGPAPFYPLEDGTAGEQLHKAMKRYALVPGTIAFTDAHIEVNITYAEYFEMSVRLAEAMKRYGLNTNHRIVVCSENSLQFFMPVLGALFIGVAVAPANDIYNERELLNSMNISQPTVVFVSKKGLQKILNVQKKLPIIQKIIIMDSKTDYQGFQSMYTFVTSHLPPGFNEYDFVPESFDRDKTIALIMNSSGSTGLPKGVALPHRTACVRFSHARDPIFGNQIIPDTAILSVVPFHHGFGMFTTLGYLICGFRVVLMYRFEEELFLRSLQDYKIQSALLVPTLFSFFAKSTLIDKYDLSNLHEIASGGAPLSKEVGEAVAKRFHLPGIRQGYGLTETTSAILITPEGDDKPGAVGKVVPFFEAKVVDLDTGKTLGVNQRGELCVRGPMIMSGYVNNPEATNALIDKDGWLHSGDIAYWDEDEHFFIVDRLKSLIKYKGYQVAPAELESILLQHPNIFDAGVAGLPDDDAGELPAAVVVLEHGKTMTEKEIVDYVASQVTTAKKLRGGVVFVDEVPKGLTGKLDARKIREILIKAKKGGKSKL

Take `CO/C=C/C(=O)c1cc2cnc3c(N)cc(=NC(=O)C(C)C)c([nH]1)c23`: the compound was called inactive in assay [1], in assay [14] and in assay [17]. Further, the Potency entry in assay [2], in assay [3], in assay [4], in assay [5], in assay [7] and in [9] was “inactive” throughout. Further, the Potency result in assay [13] and in assay [15] was “inactive” in each case. In addition, the Potency in [6] was 590 nM (active); in assay [8], 132 nM (active); in assay [10] it was 741 nM (active); in [11], 743 nM (active); in assay [12] it was 295 nM (active); in assay [16], 968 nM (active). In assay [18], the Potency is 381 nM (active).

As for `C[C@@]12CCC[C@@](C)(C(=O)O)[C@H]1C[C@@H](O)[C@@]13C[C@@H](CC[C@@H]21)[C@](C)(O)C3`, the result in [1], in assay [17] and in assay [20] was inactive. For the same compound, the Potency result in assay [2], in assay [3], in assay [19], in [4], in assay [5] and in assay [6] was “inactive” each time. Also, the Potency entry in [7], in [8], in assay [9], in assay [10], in [11] and in [12] was “inactive” in each case. The Potency entry in assay [13], in assay [15], in [16] and in [18] was “inactive” each time.

On to `[C-]#[N+][C@@]12C(=O)[C@@H]3[C@@H](O[C@@]4(C(=O)N(C)c5cccc1c54)C3(C)C)C(=O)[C@@]2(C)C=C`, for which the outcome in assay [1], in assay [14], in assay [17] and in [20] was inactive. Also, the Potency result in assay [2], in assay [3], in assay [19], in [4], in [5] and in [6] was “inactive” in each case. In addition, the Potency entry in assay [7], in assay [8], in assay [9], in assay [10], in assay [11] and in assay [12] was “inactive” each time. Further, the Potency entry in [13], in [15], in assay [16] and in [18] was “inactive” each time.

In the case of `COc1ccc([C@@H]2CC(=O)c3c(cc(O)c(C/C=C(\C)CCC=C(C)C)c3O)O2)cc1`, the caspase activation in assay [1] was 3.45% [at 9.19 µM]; in assay [2], 0.682% [at 9.19 µM]; in assay [19], -1.9% [at 9.19 µM]. In addition, the activation is 2.74% [at 9.19 µM] in assay [3], -1.01% [at 9.19 µM] in [7] and 3.21% [at 15.3 µM] in [15]. The activity change, negative = inhibition in [4] was -4.24% [at 11.5 µM]; in assay [5] it was -12.4% [at 11.5 µM]; in assay [10], -0.0168% [at 9.19 µM]; in assay [12], 30.2% [at 9.19 µM]; in [17], -7.89% [at 11.5 µM]. Besides, the activity change, negative = cytotoxicity in assay [6] is -3.45% [at 9.19 µM]; in assay [9], -4.45% [at 9.17 µM]; in assay [18], -0.051% [at 18.4 µM]. For the same compound, the outcome in assay [8] was “inactive [at 9.19 µM]”; in assay [11], “inactive [at 9.19 µM]”; in [16], “inactive [at 11.5 µM]”. Besides, in assay [13], the Potency is 3050 nM (active). Besides, the activity change, negative = cytotoxic in [14] was -2.49% [at 9.19 µM]. Also, in [20], the cytotoxicity (LDH release) was -0.251 [at 9.19 µM].

On to `C=C[C@@]1(C)CC[C@@H]([C@H](C)C(C)=O)O1`, for which the result in [1], in [14], in assay [17] and in assay [20] was inactive. Also, the Potency result in assay [2], in assay [3], in assay [19], in [4], in assay [5] and in [6] was “inactive” throughout. Besides, the Potency entry in assay [7], in assay [8], in [9], in assay [10], in assay [11] and in assay [12] was “inactive” throughout. The Potency entry in assay [13], in assay [15], in assay [16] and in assay [18] was “inactive” throughout.

On to `C/C(=C\[C@H](C)C(=O)CCCC1CC(=O)NC(=O)C1)[C@@H]1OC(=O)/C=C/CC/C=C/[C@H](O)[C@@H](O)[C@@H]1C`, for which the call in [1], in assay [14], in assay [17] and in assay [20] was inactive. Also, the Potency entry in assay [2], in [3], in assay [19], in assay [4], in [5] and in assay [7] was “inactive” throughout. Moreover, in [13], the Potency result is “inactive”. In addition, the Potency in assay [6] was 6620 nM (active); in [8], 372 nM (active); in assay [10] it was 2630 nM (active); in [12] it was 3310 nM (active); in [16], 6110 nM (active); in assay [18], 3810 nM (active).
